Data on 89 molecules can be found in PubChem BioAssay AID504423 (Broad Institute, 2011).

Out of some 340,000 compounds screened, about 260 (0.076%) were called active. The entries come from a sample that favours actives as a whole. A number with no mark means an inactive call.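 How the source made its calls: active means highest replicate inhibition at or above 60% at 9 µM, even if other replicates fall short; inactive means all replicates below 60% inhibition.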

The test system of the assay is Kaposi's sarcoma herpesvirus LANA C-terminal domain (residues 932-1162) DNA binding. Kind of assay: blockers of LANA C-terminal domain DNA interaction – biochemical, fluorescence polarization, FAM-LBS DNA, MBP-C-LANA, single point, primary screen (AID 504423).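 Further: 0% = neutral control wells and 100% = 4 µM acridine orange control.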 As to conditions: at 9 µM, active compounds read high. A general note: In fluorescence polarisation assays a small probe gives low polarisation when free and higher when bound to something large.
On to `C=CCN(Cc1nc(-c2cc(OC)c3c(c2)OCO3)oc1C)C1CCS(=O)(=O)C1` (centres undefined), for which the inhibition is -0.881%.
Regarding `Cc1ccc(OCCNC(=O)c2cccc(S(=O)(=O)N3CCN(Cc4ccccc4)CC3)c2)cc1`, the inhibition is -0.305%.
The same measure for `Oc1c(Cl)cc(Cl)c(Cl)c1Cc1c(O)c(Cl)cc(Cl)c1Cl`: -0.191%; for `Cc1ccccc1CN1C[C@@H]2C[C@@H](c3cn(C)nc3-c3ccccc3)N3CCC[C@@]23C1=O`: -1.95%.
`N=C1c2ccccc2-c2ccccc21`: the inhibition was 1.95%.
With `CC12CCC(C(=O)N(CCC#N)CCC#N)(CC1=O)C2(C)C` (centres undefined), the inhibition is 0.103%.
The same measure for `CCC(C)(C)c1ccc(OCC(=O)N(C)C)c(C(C)(C)CC)c1`: 1.97%.
The same measure for `CCCOc1ccc(Cc2c(O)nc(N)[nH]c2=O)cc1C`: 3.16%; for `CC(C)n1c(NCc2c[nH]c3ccccc23)nc2ccccc21`: -1.36%; for `O=C(CN1CCSCC1)N/N=C/c1ccc(F)cc1F`: -0.674%.
In the case of `CCN(CC)CCCC(C)n1c2nc(=O)[nH]c(=O)c-2nc2cc(Cl)ccc21` (centres undefined) it was 167% (active); in that of `O=C(c1ccc(F)cc1)C1CCN(Cc2cn[nH]c2-c2ccccc2)CC1`, 1.59%.
With `Nc1ccc2nc3c(=O)[nH]c(=S)[nH]c3nc2c1`, the inhibition is 81% (active).
For the molecule `Cc1nc2ccc(NC(=O)N3CCC(c4ccccc4)C3)cc2nc1C` (centres undefined), the inhibition is -3.95%.
Consider `CC(C)Cn1c(=O)c2ccccc2n2c(CCC(=O)NCc3ccccn3)nnc12`, for which the inhibition was -0.283%.
On to `CC(NC(=O)CN(C)S(=O)(=O)c1ccc(F)cc1)C1CC2CCC1C2` (centres undefined), for which the inhibition is -0.793%.
In the case of `COc1ccc(C2C(C#N)=C(N)Oc3cc(N)ccc32)cc1OC` (centres undefined) it was -0.0442%.
Regarding `CCCCn1nc(C(=O)Nc2ccc(S(=O)(=O)Nc3ncccn3)cc2)c2ccccc2c1=O`, the inhibition was 4.67%.
Take `Cc1ccc(S(=O)(=O)n2oc(=O)c(C3CCCCC3)c2N)cc1`: the inhibition is -3.57%.
Take `COc1ccc(CN2CCN(Cc3ccc(OC)c(OC)c3OC)CC2)cc1`: the inhibition is 79% (active).
In the case of `Cn1c(N2CCOCC2)c(C=O)c2ccccc21` it was 0.207%.
The same measure for `CCOc1cc(C(=O)Nc2c(C)ccc3nsnc23)cc(OCC)c1OCC`: -1.85%.
As for `O=C(c1ccco1)N(Cc1nc2ccccc2c(=O)[nH]1)C1CCCC1`, the inhibition is 1.54%.
Take `CCC1C(=O)NCCN1C(=O)c1ccc2nc(Cc3ccc(OC)cc3)oc2c1` (centres undefined): the inhibition is -0.899%.
As to `c1ccc(-n2cccc2)c(N2CCCCC2)c1`, the inhibition is 1.68%.
Turning to `O=C(COC(=O)COc1cccc(F)c1)NCC1CCCCC1`, the inhibition was -1.07%.
The same measure for `Cn1c(SCC(=O)N2CCCCC2)nc2c(c1=O)SCC2`: -1.34%; for `CCn1c(=S)sc2c(=O)n(CC(=O)Nc3cccc(Br)c3)c(C)nc21`: -0.393%; for `CCC(C)(C)NC(=O)C(c1ccccn1)N(C(=O)c1csnn1)c1ccccc1` (centres undefined): -0.461%.
In the case of `O=C(CN1CCN(c2ncccn2)CC1)Nc1ccccc1C(F)(F)F` it was -0.265%; in that of `CC(OC(=O)/C=C/c1ccccc1)C(=O)Nc1ccc(C(N)=O)cc1` (centres undefined), 2.44%; in that of `O=C1OC(Cc2ccccc2)C(c2ccccc2)C1=O` (centres undefined), 0.23%.
On to `CCOC(=O)C1CCN(C(=O)Cn2nc(C)c3c(C)n(-c4ccccc4)nc3c2=O)CC1`, for which the inhibition is -0.173%.
The same measure for `COc1ccc(/C=N/NC(=O)Cn2cc(C(F)(F)F)ccc2=O)cc1`: 0.0809%.
For the molecule `CS(=O)(=O)c1ccc2nnn(OCC(=O)Nc3cccc(C#N)c3)c2c1`, the inhibition is 0.484%.
Take `COc1ccccc1N1CCN(Cc2ccc(OC)c3ccccc23)CC1`: the inhibition is -3.69%.
With `CCC1CCCCN1CCNC(=O)c1[nH]c(C)c(C(C)=O)c1C` (centres undefined), the inhibition was 5.48%.
In the case of `Cc1cc([N+](=O)[O-])nn1CC(=O)Nc1ccc(Cc2ccncc2)cc1` it was 0.568%; in that of `CCCn1c(N)c(C(=O)CSc2nnc3n2CCCCC3)c(=O)[nH]c1=O`, -2.38%; in that of `O=C(Nc1c(Br)cc2c(c1Br)Cc1ccccc1-2)C(F)(F)F`, -0.671%.
On to `O=C(C1CCN(S(=O)(=O)c2ccc(Br)s2)CC1)N1CCN(C2CCCCC2)CC1`, for which the inhibition is -0.326%.
As to `COc1cccc2c1C(=O)c1c(O)c3c(c(O)c1C2=O)CC(O)(C(C)=NNC(=O)c1ccc(Cl)c(Cl)c1)CC3OC1CC(N)C(O)C(C)O1` (centres undefined), the inhibition was 102% (active).
The same measure for `COc1ccc(Cc2nnc(SCC(=O)c3cccc([N+](=O)[O-])c3)n2C)cc1`: 0.228%.
For the molecule `Cc1cccn2c(CNCC(C)Oc3cccnc3)c(C(=O)N3CCOCC3)nc12` (centres undefined), the inhibition is -1.19%.
Take `Cc1cc(Br)ccc1SCC(=O)OCC(=O)NCc1ccc2c(c1)OCO2`: the inhibition was -1.13%.
Turning to `CCNC(=O)COc1cc(C)c(Br)c(C)c1`, the inhibition was 0.138%.
In the case of `CC(C)c1ccc(C=NNc2ccc([N+](=O)[O-])cn2)cc1`, the inhibition is -4.43%.
As to `Cc1ccc2c(=O)oc(N(C)C)nc2c1`, the inhibition was 0.463%.
With `O=c1[nH]nc(SCCS(=O)(=O)c2ccc(F)cc2)n1-c1ccccc1C(F)(F)F`, the inhibition is -0.936%.
Consider `CCOC(=O)c1cc(C(=O)Nc2ccc(S(=O)(=O)Nc3ccc(OC)cc3)cc2)nn1C`, for which the inhibition was -1.57%.
For the molecule `CCOC(=O)CC(NC(=O)C1c2ccccc2Oc2ccccc21)c1ccc(C)cc1` (centres undefined), the inhibition was 1.2%.
`CCOc1ccc(N(CC)S(=O)(=O)c2cccc3nsnc23)cc1`: the inhibition is 3.87%.
Turning to `CCCN(CC(=O)NC(=O)NC1CCCCC1)CC(=O)Nc1cc(Cl)ccc1Cl`, the inhibition is -0.226%.
`Cc1ccc(C)c(-n2ccnc2SCC(N)=O)c1`: the inhibition is -0.0657%.
The same measure for `Cc1cc(C)c(NC(=O)CN2CCCCCC2)c(C)c1`: 1.26%; for `O=C(c1ccccc1)N1CCC(CC2CC(c3ccc(Cl)cc3)=NO2)(C(=O)NCC2CCCCC2)CC1` (centres undefined): 2.87%.
Consider `CCCN(CC(=O)Nc1ccccc1C)C(=O)c1ccc(OCC(=O)N2CCOCC2)c(OCC)c1`, for which the inhibition was 0.13%.
Take `CCOc1ccccc1N1CCN(C(=O)c2ccc3[nH]c(C)c(C)c3c2)CC1`: the inhibition is -1.79%.
Turning to `Cc1cc(C)c(S(=O)(=O)c2ccc(F)cc2C)c(=O)[nH]1`, the inhibition is -0.026%.
Turning to `COC(=O)c1ccc([C@@H](O)[C@H](C)C(=O)CC(=O)OC(C)(C)C)cc1`, the inhibition is 2.15%.
On to `COc1ccc(C2CC(=O)Oc3ccc(C(C)(C)C)cc32)cc1` (centres undefined), for which the inhibition was -0.823%.
Regarding `COc1cccc(-c2nc3n(n2)C(c2ccccc2Cl)C(C(N)=O)=C(C)N3)c1` (centres undefined), the inhibition is -1.68%.
Consider `CCOc1ncccc1C(=O)NCCc1ccc(OC)cc1`, for which the inhibition is 0.452%.
Turning to `Cc1cc(C)nc(NNC2=CC(=O)CC(C)(C)C2)n1`, the inhibition was 2.32%.
`NC(N)=NCCCc1cn(CC(=O)N2CCNCC2)nn1`: the inhibition was -0.256%.
Take `CSc1ccc(S(=O)(=O)NCC(=O)OCC(=O)NC2(C#N)CCCCC2)cc1[N+](=O)[O-]`: the inhibition is -0.312%.
As to `Cc1nc(NC(=O)CCC(=O)O)sc1C(=O)N(C)C`, the inhibition was -0.461%.
For the molecule `COc1ccc(C(=O)Nc2ccc(C(=O)NCC3CCCO3)cc2)c(OC)c1OC` (centres undefined), the inhibition was 2.3%.
As for `CC(=O)Nc1ccc(S(=O)(=O)N(C)CC(=O)NCCC2=CCCCC2)cc1`, the inhibition is 0.609%.
In the case of `CC(C)CCNC(=O)CC1C(=O)N(Cc2ccccc2)C(C)c2nc3ccccc3n21` (centres undefined) it was 0.0911%; in that of `CCOc1ccc(NC(=O)c2cccc3c2C(=O)N(CC2CCCO2)C3)cc1` (centres undefined), -0.819%; in that of `Cc1nc(C)c2c(c1C(F)(F)F)-c1ccccc1C2(F)F`, 1.49%.
Turning to `COc1cccc(COC(=O)C2CCN(S(=O)(=O)c3ccc(Cl)cc3)CC2)c1OC`, the inhibition is 0.51%.
For the molecule `CN(C)/C=C(/C(=O)c1ccccc1Cl)S(C)(=O)=O`, the inhibition was 0.122%.
Consider `COc1cc(OC)c(NS(=O)(=O)c2cn(C)cn2)cc1Cl`, for which the inhibition is 0.525%.
For `O=C1COc2c1ccc(O)c2O`, the inhibition is 105% (active).
For the molecule `C=CC1=C(C(=O)O)N2C(=O)[C@@H](NC(=O)/C(=N/OCC(=O)O)c3csc(N)n3)[C@H]2SC1`, the inhibition was 95.4% (active).
Consider `c1ccc2c(NC3C4CC5CC(C4)CC3C5)nc(N3CCOCC3)nc2c1` (centres undefined), for which the inhibition is 0.795%.
Take `Cc1cc(NC(=O)/C=C/C(=O)N(c2ccccc2C)C(C(=O)NC2CCCC2)c2ccc(F)cc2)no1` (centres undefined): the inhibition was 0.894%.
On to `Clc1ccc(C2=CSC3=Nc4cccc5cccc(c45)N23)cc1`, for which the inhibition was 0.203%.
`COC(=O)C[n+]1cccc2ccccc21`: the inhibition was 70.1% (active).
As for `C=CC1=C(C(=O)O)N2C(=O)[C@@H](NC(=O)/C(=N\OCC(=O)O)c3csc(N)n3)[C@H]2SC1`, the inhibition was 22.9%.
With `OCCC1CN(Cc2ccc3nsnc3c2)CCN1C1CCCC1` (centres undefined), the inhibition was -1.26%.
Consider `CCOC(=O)C1=C(O)/C(=C/c2ccc(OCC(=O)Nc3ccc(C)cc3)cc2)N=C1C`, for which the inhibition is 0.825%.
Consider `Cc1cc(C)c(CN2CCN(C(=O)Cn3ccc(NC(=O)OCc4ccccc4)nc3=O)CC2)c(C)c1`, for which the inhibition is 1.66%.
As for `COc1ccccc1-c1c(C#N)c(N)nc2c1CCC2`, the inhibition is 1.17%.
Turning to `Cc1sc2ncn(CC(=O)NCCCC(=O)NCc3ccc(F)cc3)c(=O)c2c1C`, the inhibition was 0.451%.
As for `c1ccc(CNc2ncnc3[nH]ncc23)cc1`, the inhibition is -0.81%.
`COc1ccc(C2c3ccc(O)cc3Oc3ncn(CCCO)c(=N)c32)cc1OC` (centres undefined): the inhibition is 90.6% (active).

Broadly, the inhibition is the relative decrease from the control value, in per cent.
